PubChem BioAssay (Tox21)
A number with no mark means an inactive call. Calls of active or inactive are those of the source. The call rests on the fitted dose curve; in most records, active means well fitted curve in the direction sought with a large enough effect in the repeat runs; inconclusive means weak or mixed curves; inactive means flat fitted curve, though single readings scatter. Non-standard residues stand in square brackets, D forms with d. Residues, ends and D or L forms follow the SMILES beside them. *: point of attachment. Sta = CC(C)C[C@H](N)[C@@H](O)CC(=O)O; Isovaleryl = CC(C)CC(=O)*

Experiment: qHTS assay to test for compound auto fluorescence at 590 nm (red) in HepG2 cell free culture (AID 720684)
Conditions: cell-free medium autofluorescence, red 540/590 nm; series mostly up to 91.3 µM
From the text: U.S. Tox21 Program National Center for Advancing Translational Sciences [NCATS] NIH Chemical Genomics Center [NCGC] U.S. Environmental Protection Agency [EPA] National Institutes of Environmental Health Sciences [NIEHS] National Toxicology Program [NTP] U.S. Food and Drug Administration [FDA] Tox21 Assay Overview: Compound auto fluorescence often interferes with screening of the compound library against various biological targets and signaling pathways. Some of these compounds may have fluorophoric properties. Such properties may interfere with the assay outputs resulting in false positives and/or negatives. To decrease such complications and ensure the compound activities are relevant in terms of biological response, the Tox21 10K compound library was screened for auto fluorescence. From the fluorophores used as reporter signals in our screening assays, the auto fluorescence equivalencies of compounds against three fluorophores have been evaluated: Triamterene, Fluorescein and Rose Bengal sodium for blue, green and red fluorescence, respectively. The fluorescence intensities were measured using Excitation/Emission wavelengths at 405/460nm, 485/535nm and 540/590nm for blue, green and red labels, respectively. This assay includes the red fluorescence data.
Tox21 Assay Protocol Summary: 5 uL of culture medium (MEM containing 10% FBS) per well was dispensed into black wall/clear bottom 1536-well plates using a Multidrop Combi Dispenser (ThermoFisher Scientific, Waltham, MA). After 23 nL compound or DMSO vehicle was transferred into assay plate by a pintool work station (Kalypsys, San Diego, CA), fluorescence intensities in the assay plates were measured by an Envision (PerkinElmer, Shelton, CT) plate reader using three labels for measuring blue, green and red fluorescence at […] 460, 535 and 590nm respectively.
On the % scale 0 is the no-effect control and ±100 the full control effect.

SMILES	outcome	fluorescence, % of Rose Bengal
C/C(Cl)=C/CCl	inactive	–
CC(=O)Nc1ccc(S(=O)(=O)Nc2cc(C)on2)cc1	inactive	–
Cc1ccc(NC(N)=O)cc1	inactive	–
C=CCN(CC=C)CC=C	inactive	–
CCNC(=O)C(C)OC(=O)Nc1ccccc1 (stereo not given)	inactive	–
Cc1ccc(N)nc1	inactive	–
CC(=O)OCC(=O)[C@@]1(O)CC[C@H]2[C@@H]3CCC4=CC(=O)C=C[C@]4(C)[C@H]3[C@@H](O)C[C@@]21C	inactive	–
CCCCS	inactive	–
CCCCN1C(=O)c2ccccc2C1=O	inactive	–
O=CN1CCCCC1	inactive	–
Cc1cc(C)c(N)c(Cl)c1	inactive	–
CC(C)C[P+](C)(CC(C)C)CC(C)C	inactive	–
CC(C)(O)c1ccc(C(C)(C)O)cc1	inactive	–
CCc1ncc(C)[nH]1	inactive	–
CCN1CCN(C(=O)N[C@@H](C(=O)N[C@@H]2C(=O)N3[C@@H]2SC(C)(C)[C@H]3C(=O)O)c2ccccc2)C(=O)C1=O	inactive	–
Clc1cc(Cl)c(Cl)c(Cl)c1Cl	inactive	–
CCCCCCCCCCCCCC(=O)OCC	inactive	–
c1cc2ccc3ccc4ccc5cccc6c(c1)c2c3c4c56	–	0.202% [at 3.72 µM]
CCCCCCCCOCCC#N	inactive	–
C/C=C(\C)C=O	inactive	–

SMILES	outcome	fluorescence, % of Rose Bengal
CCOC(=O)CC(C(C)=O)C(C)=O	inactive	–
CC(C)(C)C(=O)CC(=O)C(C)(C)C	inactive	–
C=CC(C)(CCC=C(C)C)OC(=O)C(C)C (stereo not given)	inactive	–
Cc1ccc(S(=O)(=O)NC(=O)NN2CC3CCCC3C2)cc1 (stereo not given)	–	0.0439% [at 18.6 µM]
CC(C)CC(=O)N[C@H](C(=O)N[C@H](C(=O)N[C@@H](CC(C)C)[C@@H](O)CC(=O)N[C@@H](C)C(=O)N[C@@H](CC(C)C)[C@@H](O)CC(=O)O)C(C)C)C(C)C (Isovaleryl-VV[Sta]A[Sta]-OH)	inactive	–
CC[C@@]1(c2ccccc2)NC(=O)N(C)C1=O	inactive	–
COc1cc2nc(N3CCN(C(=O)C4CCCO4)CC3)nc(N)c2cc1OC (stereo not given)	inactive	–
CC(C)(C)C(=O)CCc1ccc(Cl)cc1	inactive	–
O=C(CCBr)N1CCN(C(=O)CCBr)CC1	inactive	–
CN(C)CCc1c[nH]c2ccc(C[C@H]3COC(=O)N3)cc12	inactive	–
C[C@H]1COc2c(C3(N)CC3)c(F)cc3c(=O)c(C(=O)O)cn1c23	inactive	–
CC(C)(Sc1cc(C(C)(C)C)c(O)c(C(C)(C)C)c1)Sc1cc(C(C)(C)C)c(O)c(C(C)(C)C)c1	–	-0.645% [at 18.6 µM]
CCCC(=O)OC	inactive	–
O=P(O)(O)C(O)(Cc1cccnc1)P(=O)(O)O	inactive	–
CCCCCCCCCCCCCCBr	inactive	–
CCN(CC)CC	inactive	–
NC[C@H]1O[C@H](O[C@H]2[C@H](O)[C@@H](O[C@H]3O[C@H](CO)[C@@H](O)[C@H](N)[C@H]3O)[C@H](N)C[C@@H]2N)[C@H](N)[C@@H](O)[C@@H]1O	inactive	–
CCCOc1ccc(C(=O)OCCN(CC)CC)cc1N	inactive	–
CC(O)C(CO)C(C)O (stereo not given)	inactive	–
CC(O)CCCCn1c(=O)c2c(ncn2C)n(C)c1=O (stereo not given)	inactive	–
